Most compounds without a hit are left out; they make up all but 4.7% or so of the library.
MLLE-PAM2 inh: inhibitors of PABP1 MLLE–PAM2 peptide binding, primary screen, biochemical, fluorescence polarization, FITC-PAM2, GST-MLLE | Polyadenylate-binding protein 1 (Homo sapiens), P11940 | actives 0.36% (n = 360,000) | inhibition, % at 20 µM; in the data active = inhibition above about 35%, passing the limit was not always enough;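 note: plate controls were DMSO wells with GST-MLLE for no effect and wells lacking GST-MLLE protein for full effect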
SUMO HTRF inh: inhibitors of in vitro SUMOylation cascade, primary screen, biochemical, HTRF, uHTS. SUMO-conjugating enzyme UBC9 (Homo sapiens), P63279. actives 0.36% (n = 290,000). inhibition, % at 35 µM. HTRF SUMOylation assay, SAE1/SAE2 + UBC9; in the data active = inhibition above about 50%, passing the limit was not always enough; inconclusive = no clear call, values can overlap the other calls
Target sequence (P63279 whole entry, looked up): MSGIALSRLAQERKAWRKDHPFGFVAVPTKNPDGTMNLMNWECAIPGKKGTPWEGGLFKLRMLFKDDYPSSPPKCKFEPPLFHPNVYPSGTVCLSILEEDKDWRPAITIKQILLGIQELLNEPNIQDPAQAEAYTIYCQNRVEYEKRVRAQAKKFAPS
Efflux pump mplx: inhibitors of Candida efflux pumps in yeast, primary screen, S. cerevisiae, Nile Red, multiplex; inhibition, % at 10 µM; AID 485275, 2010; S. cerevisiae Candida pump triplex; actives 0.44% (n = 330,000);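 active = plate passing quality check with inhibition over a set limit, or well fluorescence over plate mean plus 4 SD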;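 note: Nile Red retained in pooled yeast measured as flow cytometry median fluorescence; 0% = buffer negative control and 100% = Enniatin B positive control; higher means more Nile Red kept so more efflux inhibition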
ALR H2O2 inh: inhibitors of human ALR sulfhydryl oxidase, primary screen, biochemical, H2O2 detection, HRP-luminol luminescence, single point; inhibition, % (test concentration not listed); FAD-linked sulfhydryl oxidase ALR (Homo sapiens), P55789; purified ALR, DTT oxidation; actives 3.8% (n = 290,000);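 active = mean replicate inhibition above about 79%, with every replicate also reaching it, limit read from the data; inconclusive = only one of the two criteria met; inactive = mean below limit and not every replicate reaching it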
PABP FP inh: PABP poly(A) RNA binding inhibitors, primary screen, biochemical, fluorescence polarization, uHTS; inhibition, % at 35 µM; actives 1% (n = 290,000);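 note: calls also rest on retests at 20 µM and on dose response follow-up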
eIF4H FP inh: human eIF4H binding inhibitors, primary screen, translation initiation inhibitor project, biochemical, uHTS, fluorescence polarization | eIF4H fluorescence polarization binding assay | Eukaryotic translation initiation factor 4H (Homo sapiens), Q15056 | actives 0.94% (n = 290,000) | inhibition, % at 35 µM;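 note: calls also rest on retests at 20 µM and on dose response follow-up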
* marks the source's active call; other numbers are inactive results; ? = inconclusive; nt = not tested or not shown. Unless noted, the rule behind the calls is not given here.

SMILES	MLLE-PAM2 inh	SUMO HTRF inh	Efflux pump mplx	ALR H2O2 inh	PABP FP inh	eIF4H FP inh
COc1cccc(NC(=S)NNC(=O)c2ccccc2OC(F)F)c1	28	-32	0	79*	-2	3
CCCOc1ccc(CNC(=S)Nc2ccccc2)cc1Cl	-53	-32	0	5	-5	6
COc1ccc(CN(C)C[C@H]2OCCCC[C@@H](C)Oc3ccc(NS(C)(=O)=O)cc3C(=O)N([C@H](C)CO)C[C@@H]2C)cc1	-21	nt	nt	nt	nt	nt
COc1ccc2c(c1)CN(C)S(=O)(=O)c1ccccc1-2	-3	nt	0	nt	nt	nt
Cn1c(=O)oc2cc(S(=O)(=O)NCc3cccnc3)ccc21	2	30	0	nt	24*	65
CCN(CC)c1ccc(C2C(C(=O)OCCOC(C)C)=C(C)NC3=C2C(=O)CCC3)cc1 (stereo not given)	5	-8	0	99*	-8	-5
COCCCn1c(=NC(C)=O)c(C#N)cc2c(=O)n3cccc(C)c3nc21	3	3	0	-13	55*	107*
Oc1ccccc1CNc1ccc2c(c1)OCCO2	2	16	0	99*	0	6
O=C(N/N=C/c1ccc(N2CCOCC2)s1)c1ccc(NS(=O)(=O)c2cccs2)cc1	-39	3	0	70	24	-6
CCOC(=O)Cc1csc(SCC(=O)N2CCN(c3ccccc3)CC2)n1	30	nt	0	?	nt	nt
CC(=O)N1C(=O)/C(=C2\SC(=S)N(c3c(C)n(C)n(-c4ccccc4)c3=O)C2=O)c2ccccc21	47*	20	0	-56	10	-3
O=C(Nc1csc(Cc2c(Cl)cccc2Cl)n1)NN1CCOCC1	7	-13	0	nt	7	-10
CC[C@]12c3[nH]c4ccc(Cl)cc4c3CCN1C(=O)[C@@H](CC(=O)NC/C=C(\C)CCC=C(C)C)C[C@@H]2C(=O)N1CCN(C(=O)C2CC2)CC1	-2	nt	0	nt	nt	nt

Screens deposited in PubChem by several laboratories.
